{
  "source": "the supplement of paper PMC7724964",
  "data": [
    {"molecular_target": "CBX3 109-173 Chromo_shadow (domain begin residue: 109, domain end residue: 173), Q13185", "sequence (Q13185 whole entry, the tested form may be a part)": "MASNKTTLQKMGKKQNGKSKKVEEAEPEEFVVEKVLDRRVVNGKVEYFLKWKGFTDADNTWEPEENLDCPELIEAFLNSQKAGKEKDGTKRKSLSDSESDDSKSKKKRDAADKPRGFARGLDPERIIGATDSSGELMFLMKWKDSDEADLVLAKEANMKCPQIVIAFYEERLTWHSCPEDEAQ", "assay": "phage ELISA signal ratio (GST-PRM binding over GST background); higher = stronger binding of peptide-phage to the PRM", "procedure": "(§1)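 Phage-displayed random hexadecapeptides (Cys-free, flanked by invariant Gly linkers, fused to the M13 P8 major coat protein) were selected over 5 rounds against GST-fused human PRM domains. Individual clones from rounds 4-5 were tested by phage ELISA, and positive clones binding the target but not GST were sequenced. Values are the ELISA signal ratio of target over background (GST); the background signal is given separately.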", "values": [
      {"binder": "IQKWMNFDDFATAVFH", "phage ELISA signal ratio": 11.5}
    ]},
    {"molecular_target": "T1, BTN1A1 285-479 SPRY (domain begin residue: 285, domain end residue: 479), Q13410", "T1 chain": "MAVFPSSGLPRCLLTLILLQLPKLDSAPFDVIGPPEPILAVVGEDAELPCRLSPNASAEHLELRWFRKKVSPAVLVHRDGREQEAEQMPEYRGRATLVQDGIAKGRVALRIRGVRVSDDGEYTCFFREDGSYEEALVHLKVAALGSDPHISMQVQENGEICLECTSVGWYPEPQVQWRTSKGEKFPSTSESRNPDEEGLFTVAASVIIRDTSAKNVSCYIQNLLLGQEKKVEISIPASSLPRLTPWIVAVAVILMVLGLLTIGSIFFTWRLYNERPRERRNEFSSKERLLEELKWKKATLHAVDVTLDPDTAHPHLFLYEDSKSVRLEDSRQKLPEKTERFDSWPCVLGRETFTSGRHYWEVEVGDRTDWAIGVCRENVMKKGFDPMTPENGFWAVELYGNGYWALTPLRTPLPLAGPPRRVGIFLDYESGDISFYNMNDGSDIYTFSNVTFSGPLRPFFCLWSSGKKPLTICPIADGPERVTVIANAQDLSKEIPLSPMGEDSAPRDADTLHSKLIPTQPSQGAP", "assay": "phage ELISA signal ratio (GST-PRM binding over GST background); higher = stronger binding of peptide-phage to the PRM", "procedure": "as §1", "values": [
      {"binder": "FEQHWMQKQMAVRQIV", "phage ELISA signal ratio": 13.6},
      {"binder": "GGIDWQGVYMKHFEMT", "phage ELISA signal ratio": 20.6}
    ]},
    {"molecular_target": "CKS1B 1-79 CKS (domain begin residue: 1, domain end residue: 79), P61024", "sequence (P61024 whole entry)": "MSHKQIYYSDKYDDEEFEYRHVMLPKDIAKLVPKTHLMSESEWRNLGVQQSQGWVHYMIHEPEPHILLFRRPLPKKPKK", "assay": "phage ELISA signal ratio (GST-PRM binding over GST background); higher = stronger binding of peptide-phage to the PRM", "procedure": "as §1", "values": [
      {"binder": "WDGQAWHLSDPYLWEM", "phage ELISA signal ratio": 17.9}
    ]},
    {"molecular_target": "T2, CD2BP2 256-341 GYF (domain begin residue: 256, domain end residue: 341), O95400", "T2 chain": "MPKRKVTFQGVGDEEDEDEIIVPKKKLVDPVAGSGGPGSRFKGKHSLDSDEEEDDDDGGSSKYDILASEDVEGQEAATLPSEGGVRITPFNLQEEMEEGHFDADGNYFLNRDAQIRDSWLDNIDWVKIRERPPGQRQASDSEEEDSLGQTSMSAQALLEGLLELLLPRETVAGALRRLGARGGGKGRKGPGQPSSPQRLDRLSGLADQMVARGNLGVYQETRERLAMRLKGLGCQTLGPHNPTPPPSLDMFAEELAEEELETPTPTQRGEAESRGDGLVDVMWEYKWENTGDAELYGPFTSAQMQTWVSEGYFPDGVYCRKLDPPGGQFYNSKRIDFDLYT", "assay": "phage ELISA signal ratio (GST-PRM binding over GST background); higher = stronger binding of peptide-phage to the PRM", "procedure": "as §1", "values": [
      {"binder": "MEEPPGYRLNMYAMSY", "phage ELISA signal ratio": 17.5}
    ]},
    {"molecular_target": "ARPC3 1-178 P21-Arc (domain begin residue: 1, domain end residue: 178), O15145", "assay": "phage ELISA signal ratio (GST-PRM binding over GST background); higher = stronger binding of peptide-phage to the PRM", "procedure": "as §1", "values": [
      {"binder": "VPEWWWQGWDPHHVVE", "phage ELISA signal ratio": 6.99}
    ]}
  ]
}
